From PubChem
A selection: hits, their analogues and other compounds. The true share with any hit is near 6.7%.
KB-3-1 tox: kills parental KB-3-1 adenocarcinoma cells | KB-3-1 viability, CellTiter-Glo ATP luminescence, 72 h | Potency, µM (highest dose often 46.1 µM), usual class: cytotoxic | actives 1.4% (n = 400,000) | AID 1347075; further: nearly all actives have a fitted effect of over 60% in size
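KB-3-1 cells, DMEM (no phenol red) + 10% FBS; compound by pin transfer, 72 h, 37 °C. Readout: CellTiter-Glo luminescence after 10 min. Data normalized, curve-fitted.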
MCF10A rereplic: induces DNA re-replication in MCF 10a normal breast cells; AID 624296; actives 2.9% (n = 350,000); Potency, µM (series often up to 46.1 µM), actives largely listed as activators; MCF 10A DNA re-replication, Hoechst nuclear intensity, 48 h; further: nearly all actives have a fitted effect of over 50% in size
KB-V1 MDR tox: kills drug-selected multidrug resistant KB-V1 cells; KB-V1 MDR cells viability, CellTiter-Glo, 72 h; Potency, µM (series often up to 46.1 µM), most hits filed as cytotoxic; actives 3.4% (n = 400,000); AID 1347076; further: nearly all actives have a fitted effect of over 60% in size
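Drug-selected KB-V1 cells, grown in DMEM lacking phenol red with 10% FBS, receive compound titrations; after three days at 37 degrees C, surviving cell ATP is quantified by CellTiter-Glo luminescence and responses normalized and curve-fitted.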
PINK1 expr mod: modulators of PINK1 expression. PINK1 immunofluorescence, high-content cytometry, 24 h. AID 624263. actives 0.2% (n = 410,000). Potency, µM (doses to about 76.6 µM), usual class: activators; active means well fitted activation curve with a large enough effect; inconclusive means small, poorly fitted or top-dose-only effect; cell line not stated here; further: nearly all actives have a fitted effect of over 65% in size
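Readout is PINK1 immunofluorescence, quantified alongside mitochondrial, cell and nuclear markers by laser-scanning microplate cytometry. Cells from a stable line were exposed to compound titrations (5 concentrations) for 24 hours, with CCCP controls.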
SW480 rerep: inducers of DNA re-replication in SW480 colon cancer cells. SW480 DNA re-replication, Hoechst DNA content imaging, 48 h. Potency, µM (doses to about 46.1 µM), most hits filed as activators. actives 1.8% (n = 340,000). AID 624297; further: nearly all actives have a fitted effect of over 55% in size
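Image-based read-out: total Hoechst fluorescence of nuclei (405 nm excitation, 500-530 nm emission), with hits raising the fraction of high-intensity nuclei. SW480 colon cells incubated 48 hr with compounds at 37 C.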
Hits are given with their value; . = inactive; ? = inconclusive; / = no result given; ! = a repeat was not active. Unless noted, the call rests on the fitted dose curve; in most records, active means well fitted curve in the direction sought with a large enough effect; inconclusive means small, poorly fitted or top-dose-only effect, or another doubt; inactive means no such curve, though single readings can be large; an effect the other way counts as inactive or inconclusive.

SMILES | KB-3-1 tox | MCF10A rereplic | KB-V1 MDR tox | PINK1 expr mod | SW480 rerep
O=c1ccc2c(O)c3ccoc3cc2o1 | . | . | . | . | 0.18µM
Nc1c(C(=O)NCCN2CCOCC2)c2nc3ccccc3nc2n1Cc1ccccc1 | . | 14.6µM | ? | . | 23.1µM
c1cc(CN2CC3(CCNCC3)C2)ccn1 | / | / | / | . | /
Oc1cccc[c]1[Hg][Cl] | / | . | / | / | ?
Cc1c(C)n(O)c2ccc3nonc3c12 | . | 20.6µM | . | ? | ?
CC12CCC3c4ccc(OP(=O)(N5CC5)N5CC5)cc4CCC3C1CCC2=O (stereo unspecified) | . | ? | ? | . | .
COc1ccc2c(c1OC)C(=O)OC2C1c2cc3c(cc2CCN1C)OCO3 (stereo unspecified) | . | ? | ? | . | .
CC(=O)OCC(=O)C1CCC2C3CC=C4CC(O)CCC4(C)C3CCC12C (stereo unspecified) | . | . | 15µM | . | .
Nc1c(C(=O)NCCN2CCOCC2)c2nc3ccccc3nc2n1Cc1ccco1 | . | 6.51µM | . | . | 8.2µM
CC1CCN(c2ccccc2NC(=O)c2cc3ccccc3o2)CC1 | . | ? | . | ? | .
CCCCCn1c(=O)c(C(=O)Nc2cccc(C)n2)c(O)c2ccccc21 | . | . | ? | . | .
COc1ccc(C2=CC(c3ccc(OC)c(OC)c3)c3c(c4ccccc4oc3=O)O2)cc1OC (stereo unspecified) | ? | 2.91µM | . | . | 13µM
Cc1ccc(C(C)C)c(OCCn2c(=O)oc3ccccc32)c1 | . | ? | ? | . | ?
[O]=[Cd] | / | . | / | / | .
C[C@@H](N)[C@@H](O)c1ccc(O)c(O)c1 | / | . | / | / | .
COC(=O)[C@@]12CCCCN1[C@H](c1ccc(-c3ccc(Cl)c(Cl)c3)c(OC)c1)[C@H]1C(=O)N(C)C(=O)[C@H]12 | . | . | . | . | .
CN(C)CCOc1ccc(/C(=C(/CCCl)c2ccccc2)c2ccccc2)cc1 | . | 4.61µM | ? | . | .
CCOC(=O)[C@]12Cc3cc(C)ccc3[C@H]1N(C)C(=O)c1ccccc12 | . | / | . | . | /
COC(=O)C1=C(c2ccccc2OCc2ccccc2)C[C@@H]2CC[C@H]1N2C(=O)NCCc1ccc(F)cc1 | ? | . | . | . | 5.8µM
CCCc1nnc(NC(=O)CCC(=O)N2CCN(CCOC(c3ccccc3)c3ccccc3)CC2)s1 | . | . | . | . | .
CCOC(=O)Cc1csc(NC(=O)c2c(O)c3ccccc3n(CCC(C)C)c2=O)n1 | ? | . | 8.2µM | . | .
Cc1ccc(-c2nc(CN3C(=O)CN=C(c4ccccc4)c4ccccc43)c(C)o2)cc1 | . | / | . | . | /
[S]=[Sb][S][Sb]=[S] | / | . | / | / | .
Cc1ccc(CN2CC3CC(C2)c2cccc(=O)n2C3)cc1 (stereo unspecified) | . | . | ? | . | .
COc1ccc(/C=N/N=C(/N)N[N+](=O)[O-])c(OC)c1 | 1.5µM | ? | 1µM | . | .
SMILES | KB-3-1 tox | MCF10A rereplic | KB-V1 MDR tox | PINK1 expr mod | SW480 rerep
CCOC(=O)[C@]12Cc3c(cc(OC)c(OC)c3OC)[C@H]1N(CCC(=O)OC)C(=O)c1ccccc12 | 8.2µM | / | ? | . | /
C[C@]12CC[C@H]3[C@@H](CC=C4C[C@@H](O)CC[C@@]43C)[C@@H]1CC[C@@H]2O | / | . | / | / | .
C[C@]12CC[C@H]3C(=CCc4cc(O)ccc43)[C@@H]1CCC2=O | ? | ? | 8.2µM | . | .
CCOc1ccc(CN(CCc2ccc3c(c2)OCO3)Cc2ccc(OC)c(Br)c2)cc1 | / | / | / | . | /
COc1ccc2cc1Oc1ccc(cc1)C[C@H]1c3cc(c(OC)cc3CCN1C)Oc1c(OC)c(OC)cc3c1[C@H](C2)N(C)CC3 | ? | ? | 16.4µM! | . | ?
CCC(=NCC1CCCO1)c1c(O)n(-c2ccccc2)c(=O)[nH]c1=O (stereo unspecified) | . | . | . | . | .
C#C[C@]1(O)CCC2C3C(=O)C=C4C(Cl)=CCC[C@]4(C)C3CC[C@@]21C (stereo partly specified) | . | 18.4µM | . | . | ?
CCC(NC(=O)OC(C)(C)C)C(=O)Oc1cc(C)cc2oc(=O)c3c(c12)CCC3 (stereo unspecified) | . | . | 14.6µM | . | .
O=C1CCCCC1 | . | . | . | . | .
O=C1CC(c2ccc(C(F)(F)F)cc2)c2c(c3ccccc3oc2=O)O1 (stereo unspecified) | . | / | . | . | /
O=C(c1ccncc1)N1CCC[C@@]2(CCN(Cc3nccs3)C2)C1 | / | / | / | . | /
C[C@H]1CN(C2CCC(C#N)(c3ccc(F)cc3)CC2)CC[C@@]1(C(=O)O)c1ccccc1 (stereo partly specified) | / | . | / | / | .
COc1ccc(F)cc1CN1CCN(C(=O)CCC(=O)Nc2nnc(CC(C)C)s2)CC1 | . | 18.4µM | . | . | ?
Cc1sc(NC(=O)Cn2c(=O)oc3ccccc32)nc1-c1ccc(Cl)cc1 | ? | ? | . | . | .
C=CC[C@@H](CC(=O)N(CCO)Cc1ccccc1)C(=O)NC[C@H](OC(=O)[C@@H](CC=C)CC(=O)OC(C)(C)C)c1ccccc1 | ? | . | . | . | .
O=C(CCl)c1ccc(Oc2ccc(C(=O)CCl)cc2)cc1 | / | 27µM | / | / | .
CC(=O)O[C@H]1CC[C@H]2[C@@H]3CCC4=CC(=O)CCC4=C3C=C[C@]12C | / | . | / | / | .
CC12Cc3cnoc3C=C1CCC1C2CCC2(C)C1CCC2(C)O (stereo unspecified) | 6.51µM | ? | ? | . | .
Cc1c(C)c2c(OCC(=O)N[C@@H](C)C(=O)O)cc3c(c2oc1=O)CCC(C)(C)O3 | . | . | . | . | .
O=C(CSC1c2ccccc2-c2ccccc21)N/N=C/c1ccccc1O | ? | 2.06µM | 5.17µM | . | ?
C=C(C)C1Cc2c(ccc3c(=O)c4c(oc23)COc2cc(OC)c(OC)cc2-4)O1 (stereo unspecified) | / | / | / | . | /
COC(=O)C1=C(c2ccccc2OCc2ccccc2)C[C@@H]2CC[C@H]1N2C(=O)NCc1ccc(C(F)(F)F)cc1 | ? | . | . | . | .
COc1cc(CN2CC3CC(C2)c2cccc(=O)n2C3)cc(OC)c1OC (stereo unspecified) | . | 25.9µM | . | . | .
CCOC(=O)[C@]12Cc3c(cc(OC)c(OC)c3OC)[C@H]1N(C)C(=O)c1ccccc12 | ? | / | . | . | /
COC(=O)C1=C(c2cc3ccccc3s2)C[C@@H]2CC[C@H]1N2C(=O)NCc1ccc(C(F)(F)F)cc1 | ? | ? | 18.4µM | . | .
CC(C)CCCn1c(O)c(/C=C2/C=CC=N2)c(=O)[nH]c1=O | 16µM | 18µM | ? | . | 13µM
CCC(=NCC1CCCO1)c1c(O)n(Cc2ccccc2)c(=O)[nH]c1=O (stereo unspecified) | . | . | 4.1µM | . | .
COCCNC(=O)c1c(NC(=O)c2ccco2)n(Cc2ccccc2)c2nc3ccccc3nc12 | . | ? | . | . | 2.59µM
